The values below come from PubChem BioAssay (EPA / NIEHS).

The source made the active and inactive calls. Rule for the calls: active = hit-call score of the fitted dose curve at least 0.9, where 1 is the maximum; inactive = score below 0.9.

A short description of this assay: ATG_NF_kB_CIS: Attagene CIS-FACTORIAL HepG2 Assay for human Nuclear Factor Kappa B (NF-kB) (AID 2282991). To be noted: HepG2 Attagene cis-factorial NF-kB reporter mRNA; actives raise or lower the signal. As for the experimental part:
ATG_CIS is a cell-based, multiplexed-readout assay that uses HepG2, a human liver cell line, with measurements taken at 24 hours after chemical dosing in a 24-well plate.ATG_NF_kB_CIS is one of 52 assay component(s) measured or calculated from the ATG_CIS assay. It is designed to make measurements of mRNA induction, a form of inducible reporter, as detected with fluorescence intensity signals by Reverse transcription polymerase chain reaction (RT-PCR) and Capillary electrophoresis technology.Data from the assay component ATG_NF_kB_CIS was analyzed into 1 assay endpoint. This assay endpoint, ATG_NF_kB_CIS, was analyzed with bidirectional fitting relative to DMSO as the negative control and baseline of activity. Using a type of inducible reporter, measures of mRNA for gain or loss-of-signal activity can be used to understand the reporter gene at the transcription factor-level as they relate to the gene NFKB1. Furthermore, this assay endpoint can be referred to as a primary readout, because this assay has produced multiple assay endpoints where this one serves a reporter gene function. To generalize the intended target to other relatable targets, this assay endpoint is annotated to the dna binding intended target family, where the subfamily is NF-kappa B.
Human liver HepG2 cells are transiently transfected with multiple reporter transcription units (MRTUs) in 6-well plates using FuGene 6 reagent (Roche; 3 ml FuGene/1 mg DNA). The MRTU constructs are regulated by a cis-regulating element (promoter). […] A major difference between the CIS and TRANS system is that in CIS activities of endogenous TFs are measured, whereas the TRANS assay evaluates changes in activities of exogenous, chimeric NR-Gal4 proteins. […] At the end of 24 hour incubation, total RNA was isolated using TriZol reagent (Invitrogen). The isolated RNA is then reverse-transcribed using oligo(dT) primer and Mo-MLV reverse transcriptase (Invitrogen) with DNAse I (Ambion) treatment for 30 min. The one-tenth of the produced cDNA was amplified by PCR using Taq DNA polymerase (Invitrogen) and two reporter sequence-specific primers. The PCR products were fluorescently labeled by primer extension with 6-arboxyfluorescein (6-FAM) 5'-labeled reporter sequence-specific primer (2 min at 95 C, 20 s at 68 C and 10 min at 72 C) and these products were digested with 5U of HpaI (New England Biolabs) for 2h at 37 C. The fragments were purified using Qiaquick PCR columns (Qiagen), analyzed on an ABI 3130xL genetic analyzer (Applied Biosystems) with peak positions identified by using a set of X-rhodamine (ROX)-labeled MapMarker1000 molecular weight standards (BioVentures). The raw capillary electrophoresis data was processed using Attagraph software (Attagene).
In the case of `CCOC(=O)C1=NN(c2ccc(Cl)cc2Cl)C(C)(C(=O)OCC)C1` (stereo not given), the outcome was inactive.
The same measure, in the same setting: the same measure for `CCC(C)N` (stereo not given): “inactive”.
Regarding `COc1ccc(C(=O)c2ccccc2)c(O)c1`, the AC50 – broadly, the midpoint of the concentration-response curve, whichever way the signal moves – is 168 µM (active).
Turning to `CC1=CP(=O)(c2ccccc2)CC1` (stereo not given), the molecule was classed as inactive.
Still for that read-out and setting: with `CC(C)OC(=O)c1ccccc1` the entry was “inactive”; with `CC1=CC(C)C(C=O)CC1` (stereo not given), “inactive”; with `CCCC=C(C=O)CC`, “inactive”.
As for `CCNc1nc(NC(C)(C)C)nc(OC)n1`, the molecule was called inactive.
Turning to `C/C=C/C=C/CCCCCCCO`, the molecule was classed as inactive.
In the case of `Oc1ccc(-c2ccccc2)c(Cl)c1`, the result was inactive.
On the same count and under the same terms, the same measure for `Clc1cccnc1`: “inactive”.
On to `CCC(C)C(=O)OCCc1ccccc1` (stereo not given), for which the call was inactive.
For the molecule `O=C1CCCCCCCCCCCN1`, the molecule was classed as inactive.
On the same count and under the same terms, the same measure for `CCOc1ccc(NC(N)=O)cc1`: “inactive”; for `CC1=NN(c2ccc(S(=O)(=O)O)cc2)C(=O)C1N=Nc1ccccc1` (stereo not given): “inactive”; for `Nc1ccc(Cl)c(N)c1`: “inactive”.
In the case of `CC(c1cc(C(C)(C)C)cc(C(C)(C)C)c1O)c1cc(C(C)(C)C)cc(C(C)(C)C)c1O`, the call was inactive.
Regarding `Cc1ccc(S(=O)(=O)N=C=O)cc1`, the call was inactive.
Consider `C=CC(=O)NC(C)(C)C`, for which the result was inactive.
Same read-out and setting: with `CCC(C)c1ccccc1` (stereo not given) the entry was “inactive”; with `CC(C)(c1ccccc1)c1ccc(Nc2ccc(C(C)(C)c3ccccc3)cc2)cc1`, “inactive”.
Same read-out and setting: the same measure for `O=C1c2ccccc2C(=O)c2cc(S(=O)(=O)O)ccc21`: “inactive”.
The same measure, in the same setting: with `[Cl][Sc]([Cl])[Cl]` the entry was “inactive”; with `O=C(O)/C=C/c1ccccc1`, “inactive”.
Take `C=CC(=O)O[C@H]1C[C@@H]2CC[C@@]1(C)C2(C)C`: the AC50 is 181 µM (active).
With `CC1(C)CC(O)CC(C)(C)N1[O]`, the molecule was called inactive.
Same read-out and setting: the same measure for `CCC1COC(=O)O1` (stereo not given): “inactive”; for `C=CC(C)(CCC=C(C)C)OC(=O)C=Cc1ccccc1` (stereo not given): “inactive”.
Same read-out and setting: the same measure for `CC/C=C\CCOC(=O)c1ccccc1O`: “inactive”.
Turning to `CCCCCC(=O)OCC`, the outcome was inactive.
For the molecule `CC(C)C(=O)OCCc1ccccc1`, the molecule was called inactive.
Still for that read-out and setting: the same measure for `CC(C)(CO)C(O)C(=O)NCCCO` (stereo not given): “inactive”.
As to `O=C1CCCCC1C1CCCCC1` (stereo not given), the call was inactive.
As to `CCCCNS(=O)(=O)c1ccccc1`, the molecule was classed as inactive.
In the case of `C=C1C[C@H]2[C@@H]3C=C(C)C4=CC(=O)CC[C@]4(C)[C@H]3CC[C@]2(C)[C@@]1(OC(C)=O)C(C)=O`, the AC50 is 63 µM (active).
As for `CCCSSCCC`, the result was inactive.
The same measure, in the same setting: with `NNS(=O)(=O)c1ccc(Oc2ccc(S(=O)(=O)NN)cc2)cc1` the entry was “inactive”; with `CCCCCCCO`, “inactive”.
The same measure, in the same setting: the same measure for `CCOC(=O)OC(=O)OCC`: “inactive”; for `COc1cc(O)c(C(=O)c2ccccc2)cc1S(=O)(=O)O`: “inactive”.
